Experimental data as given in PubChem BioAssay.
For some assays here: Measured potencies and affinities stand elsewhere. The source made the active and inactive calls.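 Rule for the calls, unless noted: active = primary screen active and over 50% activation in each of two duplicate runs; inactive = the rest.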

Columns and labels:
[1] = test system: TRPC4 beta (transient receptor potential cation channel C4), mouse; assay: activators of mouse TRPC4 channel, confirmation, cell-based, Fluo4 calcium, HEK293 TRPC4beta/mu-opioid, duplicates, 10 µM (AID 2426;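 active = fluorescence ratio normalized to control raised more than 50% in primary screen plus both repeat runs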;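 note: percent rise of integrated ratio over buffer wells lacking compound which define 0%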); details: Fluo4 calcium fluorescence, at 10 µM; stronger effect = higher value
[2] = test system: transient receptor potential cation channel C4 beta (TRPC4), mouse; assay: activators of mouse TRPC4 channel, confirmation, cell-based, second round, Fluo4, HEK293 TRPC4beta/mu-opioid, 1 µM (AID 2461); details: Fluo4 calcium fluorescence, at 1 µM; stronger effect = higher value;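 for activation: 0% = wells without test compound as baseline of integrated fluorescence ratio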
[3] = test system: TRPC4 (transient receptor potential cation channel C4 beta), mouse; assay: positive allosteric modulators of mouse TRPC4, confirmation, cell-based, second round, Fluo-4, HEK293 TRPC4beta/mu-opioid, 1 µM (AID 2554;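 active = primary screen hit whose fluorescence ratio, in both repeats, exceeds the weak agonist control mean by 3 SD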); details: DAMGO EC20, Fluo-4 calcium flux, at 1 µM; stronger effect = higher value
[4] = test system: TRPC4 beta (transient receptor potential cation channel C4), mouse; assay: positive allosteric modulators of mouse TRPC4, confirmation, cell-based, Fluo-4, HEK293 TRPC4beta/mu-opioid (AID 2555;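 active = primary screen hit whose calcium fluorescence ratio, in both repeats, exceeds the weak agonist control mean by 3 SD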); details: DAMGO EC20, Fluo-4 calcium flux, at 10 µM; stronger effect = higher value
[5] = target: Short transient receptor potential channel 4 (Mus musculus) (UniProt Q9QUQ5); assay: inhibitors of mouse TRPC4 channel, confirmation, cell-based, Fluo4, HEK293 TRPC4beta/mu-opioid (AID 2636;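 active = calcium signal cut by more than 3 SD below the full-agonist control yet still positive, in both repeats and the earlier primary screen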); details: DAMGO, Fluo4 calcium flux, at 10 µM; stronger effect = higher value
[6] = target: Short transient receptor potential channel 4 (Mus musculus) (UniProt Q9QUQ5); assay: inhibitors of mouse TRPC4 channel, confirmation, cell-based, second round, Fluo4, HEK293 TRPC4beta/mu-opioid, 1 µM (AID 2637;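 active = calcium signal ratio cut to more than 3 SD under the fully stimulated control mean yet still positive, in both repeats and the primary screen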); details: Fluo4 calcium flux, DAMGO, at 1 µM; stronger effect = higher value
[7] = target: Short transient receptor potential channel 4 (Mus musculus) (UniProt Q9QUQ5); assay: TRPC4 positive allosteric modulators, dose response, cell-based, HEK293 TRPC4/mu-opioid, Fluo-4 calcium, EC20 DAMGO (AID 434941;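 active = earlier screen potentiator hit that boosts the TRPC4 ion channel at some dose, with a dose response; inactive = no potentiation, no dose response, or not a prior hit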;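 note: calcium entry triggered by an EC20 dose of DAMGO at the co-expressed mu-opioid receptor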)
[8] = target: Short transient receptor potential channel 4 (Mus musculus) (UniProt Q9QUQ5); assay: mouse TRPC4 channel inhibitors, dose response, cell-based, HEK293 TRPC4/mu-opioid, Fluo-4 calcium (AID 434942;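 active = primary screen inhibitor hit that blocks the TRPC4 channel at some tested dose, yielding a dose curve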)
[9] = target: Short transient receptor potential channel 6 (Mus musculus) (UniProt Q61143); assay: inhibition of mouse TRPC6 channel, confirmation, selectivity assay for TRPC4 inhibitor project, cell-based, HEK293, membrane potential dye, duplicate (AID 434948;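 active = active in primary screen and both duplicates, each dropping signal beyond three positive-control SD with fluorescence still positive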); details: HEK293 TRPC6, membrane potential dye fluorescence, at 10 µM; inhibition: stronger effect = higher value, stimulated with maximal-effect acetylcholine unless noted; outcome: stimulated with maximal-effect acetylcholine unless noted
[10] = target: Short transient receptor potential channel 6 (Mus musculus) (UniProt Q61143); assay: activation of mouse TRPC6 channel, confirmation, selectivity assay for TRPC4 activator project, cell-based, HEK293, membrane potential dye, duplicate (AID 434950;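 active = membrane potential signal rise above negative control mean plus 3 SD in both duplicates, also active in the earlier TRPC4 screen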;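 for activation: 0% = buffer only wells and 100% = acetylcholine maximal-effect wells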); details: HEK293 TRPC6, membrane potential fluorescence, at 10 µM; stronger effect = higher value
[11] = target: Short transient receptor potential channel 6 (Mus musculus) (UniProt Q61143); assay: TRPC6 potentiation by TRPC4 potentiator hits, confirmation, selectivity assay for TRPC4 potentiator project, HEK293 cells, membrane potential dye, duplicate (AID 434952;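 active = compound raising the membrane signal above positive-control mean plus 3 SD in both repeats, and a primary screen hit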); details: HEK293 TRPC6, membrane potential dye fluorescence, at 10 µM; maximal acetylcholine added after compound unless noted
[12] = target: Short transient receptor potential channel 4 (Mus musculus) (UniProt Q9QUQ5); assay: calcium flux activators in TRPC4/5HT1a cells, counter-screen for TRPC4 activator project, cell-based, second counter screen, HEK293 TRPC4/5HT1a, Fluo-4 (AID 434977;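 active = calcium signal rise above buffer-control mean plus 5 SD in both duplicates, and also a hit in the primary screen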;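 for activation: plate controls were assay buffer for no effect and maximal serotonin response for full effect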); details: Fluo-4 calcium flux, at 10 µM; stronger effect = higher value
[13] = calcium flux inhibitors in TRPC4/5HT1a cells, confirmation, counter-screen for TRPC4 inhibitor project, cell-based, second counter screen, HEK293 TRPC4/5HT1a, Fluo-4 (AID 434978;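 active = primary screen active whose calcium signal fell more than 3 SD beyond the full-serotonin control mean in both duplicate plates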;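 note: serotonin given first at submaximal then at maximal dose after compound preincubation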); details: Fluo-4 calcium flux, at 10 µM; inhibition: stronger effect = higher value, serotonin added to trigger calcium flux unless noted; outcome: serotonin added to trigger calcium flux unless noted
[14] = test system: TRPC4 (mouse), co-expressed with 5HT1a in HEK293; assay: calcium flux potentiators in TRPC4/5HT1a cells, confirmation, counter-screen for TRPC4 potentiator project, cell-based, second counter screen, HEK293 TRPC4/5HT1a, Fluo-4 (AID 434979;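 active = signal rise over 3 SD above mean of control wells given weak agonist, in both repeats and first screen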); details: Fluo-4 calcium flux, at 10 µM; outcome: serotonin added at its EC20 dose unless noted; potentiation: stronger effect = higher value, serotonin added at its EC20 dose unless noted
[15] = calcium flux activation in mu-opioid HEK293 cells, confirmation, counter-screen for TRPC4 activator project, cell-based, HEK293 mu-opioid receptor line (AID 449723;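 active = hit in primary screen, with calcium signal over 5 SD above buffer well mean in both duplicates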;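 note: counter screen cells carry the mu-opioid receptor alone and lack TRPC4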); details: Fluo-4 calcium fluorescence, at 10 µM; stronger effect = higher value
[16] = calcium flux enhancement in mu-opioid HEK293 cells, confirmation, counter-screen for TRPC4 allosteric potentiator project, cell-based, HEK293 mu-opioid receptor line (AID 449724;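 active = calcium signal rise more than 3 SD above the low-dose agonist control mean, in both duplicate plates and the primary screen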); details: Fluo-4 calcium flux, at 10 µM; compound added before EC20 DAMGO stimulus unless noted
[17] = thallium flux activation in parental CHO cells, counter-screen for KCNQ1 potentiator project (AID 493006;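 active = duplicate-averaged activation above buffer control mean plus 5 SD of those controls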;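 note: fluorescence ratio of max minus min over baseline after K+ and Tl+ depolarization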); details: parental CHO-K1 cells, FluxOR thallium flux, at 10 µM; stronger effect = higher value

Sequence of Short transient receptor potential channel 4 (Mus musculus) (Q9QUQ5 whole entry, looked up): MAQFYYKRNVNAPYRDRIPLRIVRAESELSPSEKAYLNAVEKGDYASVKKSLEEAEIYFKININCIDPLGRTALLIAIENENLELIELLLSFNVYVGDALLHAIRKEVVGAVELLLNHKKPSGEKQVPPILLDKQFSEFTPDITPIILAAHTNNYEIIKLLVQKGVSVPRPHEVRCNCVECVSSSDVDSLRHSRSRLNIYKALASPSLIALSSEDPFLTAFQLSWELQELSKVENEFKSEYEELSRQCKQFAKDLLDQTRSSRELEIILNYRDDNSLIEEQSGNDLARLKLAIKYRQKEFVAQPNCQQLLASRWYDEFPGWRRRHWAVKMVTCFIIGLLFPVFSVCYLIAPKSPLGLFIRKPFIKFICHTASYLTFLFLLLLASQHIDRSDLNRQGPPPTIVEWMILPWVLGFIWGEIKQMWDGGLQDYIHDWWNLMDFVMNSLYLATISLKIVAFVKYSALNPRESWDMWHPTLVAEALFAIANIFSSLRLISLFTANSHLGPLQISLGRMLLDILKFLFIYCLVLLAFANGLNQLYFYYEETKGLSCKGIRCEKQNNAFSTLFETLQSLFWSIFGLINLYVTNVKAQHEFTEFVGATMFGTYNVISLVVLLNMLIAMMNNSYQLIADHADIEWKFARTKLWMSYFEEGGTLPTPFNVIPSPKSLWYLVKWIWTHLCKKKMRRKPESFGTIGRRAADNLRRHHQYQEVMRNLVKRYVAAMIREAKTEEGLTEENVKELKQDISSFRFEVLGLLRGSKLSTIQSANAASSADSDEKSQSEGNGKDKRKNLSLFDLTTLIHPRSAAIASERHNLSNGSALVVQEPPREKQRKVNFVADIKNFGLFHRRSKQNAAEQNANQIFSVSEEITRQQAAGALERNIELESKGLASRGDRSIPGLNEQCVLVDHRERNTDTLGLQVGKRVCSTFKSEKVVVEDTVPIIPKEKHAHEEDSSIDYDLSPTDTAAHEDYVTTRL
Sequence of Short transient receptor potential channel 6 (Mus musculus) (Q61143 whole entry, looked up): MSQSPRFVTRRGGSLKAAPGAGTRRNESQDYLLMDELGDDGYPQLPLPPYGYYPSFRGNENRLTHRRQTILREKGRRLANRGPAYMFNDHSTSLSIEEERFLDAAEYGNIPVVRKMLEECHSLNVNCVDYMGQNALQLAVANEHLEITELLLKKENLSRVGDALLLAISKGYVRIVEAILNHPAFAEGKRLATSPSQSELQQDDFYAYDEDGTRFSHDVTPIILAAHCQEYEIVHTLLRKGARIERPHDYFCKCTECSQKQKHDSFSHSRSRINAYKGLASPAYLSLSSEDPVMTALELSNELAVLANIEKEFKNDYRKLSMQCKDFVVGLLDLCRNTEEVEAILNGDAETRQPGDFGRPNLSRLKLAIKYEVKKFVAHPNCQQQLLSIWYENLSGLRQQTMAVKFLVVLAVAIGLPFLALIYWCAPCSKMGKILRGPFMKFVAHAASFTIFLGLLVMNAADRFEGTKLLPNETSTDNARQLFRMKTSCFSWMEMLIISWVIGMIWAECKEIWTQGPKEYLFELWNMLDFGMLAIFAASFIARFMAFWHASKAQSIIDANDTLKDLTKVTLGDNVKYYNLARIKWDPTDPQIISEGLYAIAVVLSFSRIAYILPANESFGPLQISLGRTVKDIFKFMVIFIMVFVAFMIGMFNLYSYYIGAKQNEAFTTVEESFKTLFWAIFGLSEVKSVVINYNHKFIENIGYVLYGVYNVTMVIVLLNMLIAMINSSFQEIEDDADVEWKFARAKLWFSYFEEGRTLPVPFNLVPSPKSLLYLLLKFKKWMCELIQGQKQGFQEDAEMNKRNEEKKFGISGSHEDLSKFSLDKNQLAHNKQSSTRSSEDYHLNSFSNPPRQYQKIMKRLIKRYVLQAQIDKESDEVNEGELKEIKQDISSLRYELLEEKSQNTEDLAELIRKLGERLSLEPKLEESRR

O=C(CCCc1ccccc1)NCCc1cnc[nH]1
inactive: outcome [2] | outcome [3] | outcome [4] | outcome [5] | outcome [6] | outcome [7] | outcome [8] | outcome [9] | outcome [10] | outcome [11] | outcome [13] | outcome [14] | outcome [15] | outcome [16]
active: activation [1] 137% | activation [12] 35.3%

Cc1ccc(-n2cc(CNC(C)Cc3cnccn3)c(-c3cccc(C)c3)n2)cc1 (stereo not drawn)
inactive: outcome [2] | outcome [3] | outcome [4] | outcome [5] | outcome [6] | outcome [7] | outcome [8] | outcome [9] | outcome [11] | outcome [12] | outcome [13] | outcome [14] | outcome [15] | outcome [16]
active: activation [1] 146% | activation [10] 42.5%

CN(C)C(CNC(=O)Cc1ccc(Br)cc1)c1ccccc1 (stereo not drawn)
inactive: outcome [3] | outcome [4] | outcome [5] | outcome [6] | outcome [7] | outcome [8] | outcome [9] | outcome [11] | outcome [12] | outcome [13] | outcome [14] | outcome [15] | outcome [16]
active: activation [1] 96% | activation [2] 133% | activation [10] 38.5%

O=C(CCCN1CCC2(CC1)C(=O)NCN2c1ccccc1)c1ccc(F)cc1
inactive: outcome [2] | outcome [3] | outcome [4] | outcome [5] | outcome [6] | outcome [7] | outcome [8] | outcome [9] | outcome [11] | outcome [13] | outcome [14] | outcome [16]
active: activation [1] 193% | activation [10] 39.5% | activation [12] 86.7% | activation [15] 48% | activation [17] 336%

CCC(=O)OC1(c2cccc(C)c2)CC(C)N(C)CC1C (stereo not drawn)
active: activation [1] 79% | activation [10] 74.5%
inactive: outcome [2] | outcome [3] | outcome [4] | outcome [5] | outcome [6] | outcome [7] | outcome [8] | outcome [9] inactive [setting not given] | outcome [11] inactive [setting not given] | outcome [12] | outcome [13] inactive [setting not given] | outcome [14] inactive [setting not given] | outcome [15] | outcome [16] inactive [setting not given]

C[C@H]1OC[C@@H](C[N+](C)(C)C)O1
active: activation [1] 152% | activation [2] 99% | activation [10] 96% | activation [12] 85% | activation [15] 87.7%
inactive: outcome [3] | outcome [4] | outcome [5] | outcome [6] | outcome [7] | outcome [8] | outcome [9] | outcome [11] | outcome [13] | outcome [14] | outcome [16]

O=[N+]([O-])c1ccc(N2CCNCC2)c2ncccc12
inactive: outcome [5] | outcome [6] | outcome [7] | outcome [8] | outcome [9] | outcome [10] | outcome [11] | outcome [13] | outcome [15] | outcome [16]
active: activation [1] 69% | activation [2] 64% | potentiation [3] 19% | potentiation [4] 23% | activation [12] 38% | potentiation [14] 11%
